Experimental data published in PubChem BioAssay (EPA / NIEHS).
Active and inactive are the calls of the source. How the source made its calls: active means hit-call score of the fitted dose curve at least 0.9, where 1 is the maximum; inactive means score below 0.9.

Assay: BSK_3C_VCAM1: BioMAP Diversity Plus: 3C Assay for Vascular cell adhesion molecule 1 (VCAM1) Biomarker Activity (AID 2282999)
Conditions: BioMAP 3C HUVEC, VCAM1 ELISA, cytokine-stimulated; actives raise or lower the signal
Description: BSK_3C is a cell-based, multiplexed-readout assay that uses umbilical vein endothelium, a human vascular primary cell, with measurements taken at 24 hours after chemical dosing in a 96-well plate.BSK_3C_VCAM1 is an assay component measured in the BSK_3C assay. It measures VCAM-1 antibody related to regulation of gene expression using ELISA technology.Data from the assay component BSK_3C_VCAM1 was analyzed into 1 assay endpoint. This assay endpoint, BSK_3C_VCAM1, was analyzed with bidirectional fitting relative to DMSO as the negative control and baseline of activity. Using a type of binding reporter, gain or loss-of-signal activity can be used to understand changes in the signaling as they relate to the gene VCAM1. Furthermore, this assay endpoint can be referred to as a primary readout, because this assay has produced multiple assay endpoints where this one serves a signaling function. To generalize the intended target to other relatable targets, this assay endpoint is annotated to the cell adhesion molecules intended target family, where the subfamily is Immunoglobulin CAM.
The levels of cell surface (or secreted, indicated by the prefix "s") biomarker endpoints were measured by ELISA. Overt cytotoxicity to cells in confluent adherent cultures (all systems other than the BT system) was assessed by measuring total protein levels using sulforhodamine B (SRB) staining in parallel cultures at the time of biomarker measurements, indicated as SRB endpoints. For proliferation assays for adherent cell types, individual cell types are cultured at sub-confluence and relative cell numbers quantified by SRB staining at time points optimized for each system (48 h: 3C and CASM3C systems; 72 h: BT and HDF3CGF systems; 96 h: SAg system). SRB was performed by staining cells with 0.1% SRB after fixation with 10% TCA and reading wells at 560 nm.Viability and proliferation of PBMC (T cells) was quantified by Alamar Blue reduction for the SAg and BT systems. For PBMC viability (referred to as PBMC Cytotoxicity within the assay endpoint names), cells were plated (75,000/well in a 96-well plate) and then chemical samples added for 1 h before addition of activators, SEB and TSST-1 (20 ng/mL final concentration each). Cells were incubated for 90 h. Then, Alamar Blue (20 uL/well) (Invitrogen, Cat DAL1100) was added for 6 h, and the plates were read with a fluorescence microplate reader at 546/580 nm (excitation/emission). For PBMC proliferation, cells were plated and activated as above but incubated for only 16 h prior to addition of Alamar Blue. Plates were read after 6 h.

SMILES	outcome	AC50
O=C(N[C@H]1CN2CCC1CC2)c1ccc2c(c1)OCCO2	inactive	–
CCC(C)(C#N)N=NC(C)(C#N)CC (stereo not given)	inactive	–
CCOP(=S)(OCC)SCS(=O)(=O)C(C)(C)C	inactive	–
O=C(O)C1(c2ccc3c(c2)OC[C@H](Cc2ccc(-c4ccccc4)cc2)[C@H]3O)CCCC1	–	20 µM (active)
N#CCCC(Br)(C#N)CBr (stereo not given)	–	7.92 µM (active)
Cc1cc(Cl)ccc1N	inactive	–
O=C(O)COc1cc(Cl)c(Cl)cc1Cl	inactive	–
O=[N+]([O-])c1ccc(Nc2ccccc2)cc1	inactive	–
CCCCCCCCCCCCN(C)C	inactive	–
CC(C)N(C(=O)CCl)c1ccccc1	–	20 µM (active)
Cc1ccccc1OP(=O)(Oc1ccccc1C)Oc1ccccc1C	–	11.8 µM (active)
Cc1c([N+](=O)[O-])c(C)c([N+](=O)[O-])c(C(C)(C)C)c1[N+](=O)[O-]	–	20 µM (active)
O=[N+]([O-])c1cccc2ccccc12	inactive	–
Cc1ccc2nc3sc(=O)sc3nc2c1	–	7.59 µM (active)
CCCCCCCCCCCCc1cccc(S(=O)(=O)O)c1	inactive	–
C[C@]12CC[C@@H](O)C[C@@H]1CC[C@@H]1[C@@H]2CC[C@]2(C)C(=O)CC[C@@H]12	inactive	–
Clc1cccc(Cl)c1	inactive	–
Cc1cc(C)cc(C)c1	inactive	–
Nc1ccc(N)cc1	inactive	–
O=C(Cc1ccccc1)OCCc1ccccc1	inactive	–

SMILES	outcome	AC50
N#Cc1cccnc1	inactive	–
CC(C)(C)c1ccccc1O	inactive	–
c1ccc2sc(SNC3CCCCC3)nc2c1	inactive	–
CCOP(=S)(OCC)OP(=S)(OCC)OCC	–	31.9 µM (active)
OC(Cc1ccccc1Cl)(Cn1cncn1)C1(Cl)CC1 (stereo not given)	inactive	–
Oc1cccc(-c2ccccc2)c1	–	37.1 µM (active)
O=C1C=CC(=O)c2ccccc21	–	3.48 µM (active)
O=S(=O)(c1ccc(Cl)cc1)c1cc(Cl)c(Cl)cc1Cl	inactive	–
NC(=O)CCl	inactive	–
Oc1cc(Cl)c(Cl)cc1Cl	inactive	–
O=S(=O)(C(Cl)(Cl)Cl)C(Cl)(Cl)Cl	–	2.08 µM (active)
OCCCCO	inactive	–
Cc1ccccc1OP(=O)(Oc1ccccc1)Oc1ccccc1	–	20 µM (active)
CC(C)=CC1C(C(=O)OCc2cccc(Oc3ccccc3)c2)C1(C)C (stereo not given)	inactive	–
Clc1cccc(Cl)c1Cl	inactive	–
Cc1cc(C(C)(C)c2ccc(O)c(C)c2)ccc1O	–	15 µM (active)
Oc1ccc(Cc2ccc(O)cc2)cc1	inactive	–
CCOP(=O)(OCC)SCCSCC	inactive	–
CC(C)(C)c1cc([N+](=O)[O-])cc(C(C)(C)C)c1O	–	9.12 µM (active)
O=C(CCl)NCO	inactive	–
